Our source for the log2 fold change values is the supplement of paper PMC10849652.

What all share (test): log2 fold change, soluble protein after heating vs DMSO (PISA); higher = thermal stabilisation; K562 lysate, 10 uM; active = over 0.2 and 3.5 SD of the protein, either way, in both replicates (recomputed)
Compound in one experiment: CCCS(=O)(=O)Nc1ccc(F)c(C(=O)c2c[nH]c3ncc(-c4ccc(Cl)cc4)cc23)c1F [vemurafenib]
Summed up:
(§1)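 Soluble protein was defined as the supernatant remaining after 21,000xg for 90 min, following pooling of heated aliquots and adjustment to 0.5% NP-40 at 4°C. Before that, crude K562 extract at 1 mg/mL protein in PBS pH 7.4 with 1 mM MgCl2 was treated with 10 μM compound for 30 min and heated for 3 min across 48°C-58°C. Quantification used TMTpro 16plex LC-MS/MS with channel sums equalised, and values are log-two fold changes in thermal stability relative to solvent controls from duplicates.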

Compound in experiment [1]: CC[C@@H]1C(=O)N(C)c2cnc(Nc3ccc(C(=O)NC4CCN(C)CC4)cc3OC)nc2N1C1CCCC1
Summed up:
as §1

Compound in experiment [2]: CCn1c(C(=O)N(C2CC2)C2CC2)cc2c3c(ncn3C)c(Nc3cc(C)n(C)n3)nc21
The gist of the method: as §1

Compound in experiment [3]: CCn1cc(-c2ccnc3[nH]c(-c4cccc(CN(C)C)c4)cc23)c(-c2ccc(NC(=O)N(C)C)cc2)n1
The gist of the method:
as §1

Compound in experiment [4]: CN1CCC(CNc2ccc3ncc(-c4cccc(OC(F)(F)F)c4)n3n2)CC1
The gist of the method:
as §1

Compound in a further experiment: CN1CCN(CCOc2cc(OC3CCOCC3)c3c(Nc4c(Cl)ccc5c4OCO5)ncnc3c2)CC1 [saracatinib]
The gist of the method: as §1

Compound in a further experiment: CN1CCN(c2nc(C3=C(c4c[nH]c5ccccc45)C(=O)NC3=O)c3ccccc3n2)CC1 [sotrastaurin]
The gist of the method: as §1

Compound in experiment [5]: CCCS(=O)(=O)Nc1ccc(F)c(C(=O)c2c[nH]c3ncc(Cl)cc23)c1F
The gist of the method: as §1

Compound in the next experiment: CC[C@@H]1C(=O)N(C)c2cnc(Nc3ccc(C(=O)N[C@H]4CC[C@H](N5CCN(CC6CC6)CC5)CC4)cc3OC)nc2N1C(C)C [volasertib]
The gist of the method:
as §1

Compound in the next experiment: CCN(CCCOc1ccc2c(Nc3cc(CC(=O)Nc4cccc(F)c4)[nH]n3)ncnc2c1)CCOP(=O)(O)O [barasertib]
The gist of the method:
as §1

Of roughly 8,800 targets only a part is listed; those with a hit were picked by preference. About 0.5% of all pairs of compound and target were hits. Unmarked numbers belong to inactive results.

Sequence of UniProt P41247 (P41247 whole entry, looked up): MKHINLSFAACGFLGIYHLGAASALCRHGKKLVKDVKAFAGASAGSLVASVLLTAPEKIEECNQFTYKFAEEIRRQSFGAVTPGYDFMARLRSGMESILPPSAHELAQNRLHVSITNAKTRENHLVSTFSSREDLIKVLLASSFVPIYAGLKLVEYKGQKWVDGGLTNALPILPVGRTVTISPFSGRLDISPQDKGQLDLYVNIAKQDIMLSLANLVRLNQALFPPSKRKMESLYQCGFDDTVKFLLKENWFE
Sequence of UniProt P60673 (P60673 whole entry, looked up): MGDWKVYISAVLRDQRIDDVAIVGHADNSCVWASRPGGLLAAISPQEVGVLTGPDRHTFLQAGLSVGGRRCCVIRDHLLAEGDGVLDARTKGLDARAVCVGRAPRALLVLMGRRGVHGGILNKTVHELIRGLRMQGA
Sequence of UniProt P78364 (P78364 whole entry, looked up): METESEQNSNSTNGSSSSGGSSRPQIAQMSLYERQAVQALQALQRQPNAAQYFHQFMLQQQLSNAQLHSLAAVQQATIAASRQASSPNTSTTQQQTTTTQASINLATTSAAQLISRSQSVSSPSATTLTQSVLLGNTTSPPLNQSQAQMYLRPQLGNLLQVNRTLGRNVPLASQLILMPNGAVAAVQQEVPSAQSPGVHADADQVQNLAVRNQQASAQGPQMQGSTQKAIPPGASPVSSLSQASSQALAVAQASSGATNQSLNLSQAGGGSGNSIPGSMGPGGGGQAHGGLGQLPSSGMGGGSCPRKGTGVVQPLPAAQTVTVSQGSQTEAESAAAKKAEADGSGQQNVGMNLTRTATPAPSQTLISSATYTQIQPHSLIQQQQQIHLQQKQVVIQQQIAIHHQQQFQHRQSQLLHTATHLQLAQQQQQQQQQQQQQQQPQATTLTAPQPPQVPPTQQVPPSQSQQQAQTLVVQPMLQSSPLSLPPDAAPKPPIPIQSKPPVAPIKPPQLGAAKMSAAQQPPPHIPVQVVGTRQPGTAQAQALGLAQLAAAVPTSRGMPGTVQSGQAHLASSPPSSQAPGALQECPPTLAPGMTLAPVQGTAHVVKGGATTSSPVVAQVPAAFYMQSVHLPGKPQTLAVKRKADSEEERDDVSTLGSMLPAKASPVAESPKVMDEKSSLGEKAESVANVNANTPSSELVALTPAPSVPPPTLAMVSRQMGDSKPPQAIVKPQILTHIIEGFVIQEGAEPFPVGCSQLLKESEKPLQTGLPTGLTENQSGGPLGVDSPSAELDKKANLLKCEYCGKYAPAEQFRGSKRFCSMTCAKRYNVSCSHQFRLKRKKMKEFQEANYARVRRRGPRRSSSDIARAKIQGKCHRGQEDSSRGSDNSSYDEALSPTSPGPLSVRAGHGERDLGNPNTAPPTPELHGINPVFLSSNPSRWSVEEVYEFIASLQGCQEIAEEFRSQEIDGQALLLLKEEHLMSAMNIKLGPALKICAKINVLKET
Sequence of UniProt Q16378 (Q16378 whole entry, looked up): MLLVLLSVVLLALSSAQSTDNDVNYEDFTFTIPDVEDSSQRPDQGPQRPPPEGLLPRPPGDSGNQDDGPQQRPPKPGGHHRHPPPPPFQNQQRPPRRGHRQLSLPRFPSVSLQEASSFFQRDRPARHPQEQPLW
Sequence of UniProt P11309 (P11309 whole entry, looked up): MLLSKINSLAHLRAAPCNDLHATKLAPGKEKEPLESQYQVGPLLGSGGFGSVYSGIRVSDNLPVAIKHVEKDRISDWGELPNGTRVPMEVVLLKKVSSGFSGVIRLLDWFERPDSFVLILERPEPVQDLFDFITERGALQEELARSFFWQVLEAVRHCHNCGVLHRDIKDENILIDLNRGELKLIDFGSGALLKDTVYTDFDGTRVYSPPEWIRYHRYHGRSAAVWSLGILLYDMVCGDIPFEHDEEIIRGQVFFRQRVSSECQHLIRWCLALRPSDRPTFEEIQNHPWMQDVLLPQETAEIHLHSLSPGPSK
Sequence of UniProt Q99755 (Q99755 whole entry, looked up): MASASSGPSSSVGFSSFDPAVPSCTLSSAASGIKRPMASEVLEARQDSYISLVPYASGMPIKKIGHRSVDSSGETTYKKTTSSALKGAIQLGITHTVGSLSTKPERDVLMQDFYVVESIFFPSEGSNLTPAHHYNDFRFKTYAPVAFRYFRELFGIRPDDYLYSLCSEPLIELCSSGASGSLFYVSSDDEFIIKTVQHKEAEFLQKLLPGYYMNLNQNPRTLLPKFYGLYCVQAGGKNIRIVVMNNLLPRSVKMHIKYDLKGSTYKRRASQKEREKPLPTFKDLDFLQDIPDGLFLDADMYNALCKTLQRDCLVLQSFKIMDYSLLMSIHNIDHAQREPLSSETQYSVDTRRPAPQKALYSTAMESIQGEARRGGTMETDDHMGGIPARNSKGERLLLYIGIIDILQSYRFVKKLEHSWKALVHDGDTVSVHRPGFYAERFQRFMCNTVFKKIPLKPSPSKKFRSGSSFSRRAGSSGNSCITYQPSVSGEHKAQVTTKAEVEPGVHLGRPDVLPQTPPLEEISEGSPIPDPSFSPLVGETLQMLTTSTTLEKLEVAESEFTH
Sequence of UniProt Q9BRQ0 (Q9BRQ0 whole entry, looked up): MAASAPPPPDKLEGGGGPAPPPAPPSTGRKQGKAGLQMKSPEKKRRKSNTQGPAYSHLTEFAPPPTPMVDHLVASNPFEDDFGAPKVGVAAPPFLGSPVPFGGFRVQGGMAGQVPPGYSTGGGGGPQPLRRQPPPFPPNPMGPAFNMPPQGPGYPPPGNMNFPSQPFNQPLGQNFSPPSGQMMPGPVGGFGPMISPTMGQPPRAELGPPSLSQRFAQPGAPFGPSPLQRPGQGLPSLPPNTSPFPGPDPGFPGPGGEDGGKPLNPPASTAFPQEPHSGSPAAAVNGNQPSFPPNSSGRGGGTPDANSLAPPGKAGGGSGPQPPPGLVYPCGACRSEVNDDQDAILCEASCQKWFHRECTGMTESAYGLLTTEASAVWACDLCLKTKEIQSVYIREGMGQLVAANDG
Sequence of UniProt Q96LW4 (Q96LW4 whole entry, looked up): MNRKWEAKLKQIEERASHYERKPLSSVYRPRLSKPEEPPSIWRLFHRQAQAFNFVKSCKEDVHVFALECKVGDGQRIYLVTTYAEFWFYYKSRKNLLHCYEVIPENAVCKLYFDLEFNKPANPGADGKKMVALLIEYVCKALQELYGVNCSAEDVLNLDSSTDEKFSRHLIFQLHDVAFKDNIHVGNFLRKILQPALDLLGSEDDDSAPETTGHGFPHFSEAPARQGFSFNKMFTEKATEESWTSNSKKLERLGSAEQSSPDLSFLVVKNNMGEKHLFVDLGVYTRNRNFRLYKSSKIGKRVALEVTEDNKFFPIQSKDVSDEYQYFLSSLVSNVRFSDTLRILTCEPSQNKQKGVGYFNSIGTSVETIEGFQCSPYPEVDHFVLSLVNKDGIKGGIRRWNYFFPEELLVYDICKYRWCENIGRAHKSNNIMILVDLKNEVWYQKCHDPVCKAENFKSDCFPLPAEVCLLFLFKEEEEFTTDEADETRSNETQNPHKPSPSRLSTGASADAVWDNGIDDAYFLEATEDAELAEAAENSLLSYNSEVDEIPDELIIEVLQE
Sequence of UniProt Q13362 (Q13362 whole entry, looked up): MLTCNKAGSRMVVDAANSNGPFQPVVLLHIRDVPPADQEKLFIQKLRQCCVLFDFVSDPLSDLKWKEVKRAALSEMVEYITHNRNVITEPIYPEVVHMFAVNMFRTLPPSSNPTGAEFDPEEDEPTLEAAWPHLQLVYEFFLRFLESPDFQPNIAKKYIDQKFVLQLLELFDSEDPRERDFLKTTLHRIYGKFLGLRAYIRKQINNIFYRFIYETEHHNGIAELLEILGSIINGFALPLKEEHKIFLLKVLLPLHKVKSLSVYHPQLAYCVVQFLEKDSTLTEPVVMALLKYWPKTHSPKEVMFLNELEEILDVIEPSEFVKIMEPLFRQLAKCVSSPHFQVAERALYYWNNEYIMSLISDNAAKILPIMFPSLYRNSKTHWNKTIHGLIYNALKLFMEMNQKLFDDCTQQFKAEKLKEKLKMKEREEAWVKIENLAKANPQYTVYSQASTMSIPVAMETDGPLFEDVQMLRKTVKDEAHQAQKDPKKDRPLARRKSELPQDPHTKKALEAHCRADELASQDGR
Sequence of UniProt O00329 (O00329 whole entry, looked up): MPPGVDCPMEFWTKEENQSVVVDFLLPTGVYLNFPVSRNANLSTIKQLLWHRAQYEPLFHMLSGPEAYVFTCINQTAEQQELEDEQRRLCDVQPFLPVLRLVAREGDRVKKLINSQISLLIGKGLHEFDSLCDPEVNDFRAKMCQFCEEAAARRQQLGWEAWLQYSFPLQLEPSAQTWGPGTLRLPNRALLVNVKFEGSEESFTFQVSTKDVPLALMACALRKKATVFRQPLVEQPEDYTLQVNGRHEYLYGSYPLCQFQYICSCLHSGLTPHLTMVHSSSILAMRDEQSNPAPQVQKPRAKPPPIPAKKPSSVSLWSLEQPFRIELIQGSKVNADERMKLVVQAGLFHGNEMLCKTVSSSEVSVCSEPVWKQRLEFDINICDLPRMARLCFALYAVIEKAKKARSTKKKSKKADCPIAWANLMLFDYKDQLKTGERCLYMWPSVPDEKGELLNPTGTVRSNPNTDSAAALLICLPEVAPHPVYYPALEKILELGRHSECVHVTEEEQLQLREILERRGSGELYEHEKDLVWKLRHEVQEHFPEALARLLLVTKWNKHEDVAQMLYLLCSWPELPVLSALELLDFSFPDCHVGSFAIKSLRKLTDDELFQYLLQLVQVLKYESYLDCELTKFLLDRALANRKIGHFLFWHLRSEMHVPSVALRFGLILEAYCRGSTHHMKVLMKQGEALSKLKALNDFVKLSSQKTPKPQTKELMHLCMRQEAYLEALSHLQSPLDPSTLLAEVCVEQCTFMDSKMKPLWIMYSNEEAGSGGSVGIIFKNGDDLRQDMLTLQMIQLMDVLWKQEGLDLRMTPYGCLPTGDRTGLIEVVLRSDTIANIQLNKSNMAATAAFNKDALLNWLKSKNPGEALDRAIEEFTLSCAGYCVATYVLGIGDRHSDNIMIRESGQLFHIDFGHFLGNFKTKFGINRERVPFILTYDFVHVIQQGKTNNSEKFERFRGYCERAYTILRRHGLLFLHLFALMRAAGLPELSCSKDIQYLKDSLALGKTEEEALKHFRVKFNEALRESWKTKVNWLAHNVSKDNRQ

With PNPLA4 (UniProt P41247), the log2 fold change in the experiment with vemurafenib is 0.098; in experiment [1] it was 0.002; in experiment [2], -0.111; in experiment [3], 0.165; in experiment [4], 0.414; with saracatinib it was 0.009. Besides, the log2 fold change in the experiment with sotrastaurin is -0.013.
PRR4 (UniProt Q16378): the log2 fold change with vemurafenib is 0.367; in experiment [5] it was 0.038; in experiment [1], -0.21; with volasertib, -0.046; in experiment [2], -0.005; in experiment [3], 0.358. In experiment [4], the log2 fold change is -1.21 (active).
As to PCBP2 (UniProt F8W0G4), the log2 fold change with vemurafenib is 0.121; with barasertib, 0.035; in experiment [1], -0.253; in [2] it was -0.066; with saracatinib it was 0.005.
Consider PFN3 (UniProt P60673), for which the log2 fold change is 0.059 in the experiment with vemurafenib; 0 in experiment [5]; 0.112 in experiment [1]; 0.056 with volasertib; -0.706 (active) in experiment [3]; 0.109 in experiment [4]. The log2 fold change in the experiment with sotrastaurin is 0.042.
On to PIK3CD (UniProt O00329), for which the log2 fold change with vemurafenib was -0.094; in experiment [5], 0.005; in the experiment with barasertib, -0.046; with volasertib, -0.015; in experiment [2], 0.072; in experiment [3], -0.109. The log2 fold change is 0.398 in experiment [4], -0.04 with saracatinib and 0.023 with sotrastaurin.
As to PPIC (UniProt P45877), the log2 fold change was -0.009 with vemurafenib; 0.203 with barasertib; 0.078 in experiment [2]; -0.112 in experiment [3]; 0.124 in [4]; -0.004 with saracatinib. For the same target, in the experiment with sotrastaurin, the log2 fold change was -0.453 (active).
For the target PIM1 isoform 2 (UniProt P11309), the log2 fold change in the experiment with vemurafenib was -0.061; with barasertib, 0.139; in experiment [1], 0.002; in [2], 0.073; in experiment [3] it was -0.068; in experiment [4], 1.46 (active). The figures for the log2 fold change with saracatinib and with sotrastaurin were 0 and 0.593 (active), respectively.
For the target PIP5K1A (UniProt Q99755), the log2 fold change in experiment [5] was 0.029; with barasertib, 0.108; with volasertib, 0.07; in experiment [2], -0.041; in experiment [3], 0.027; in experiment [4], -0.514 (active). Besides, the log2 fold change with saracatinib is 0.107; with sotrastaurin it was -0.018.
Consider PPP2R5C isoform 2 (UniProt Q13362), for which the log2 fold change with vemurafenib was 0.014; with barasertib, -0.267; in experiment [2] it was -0.081; in experiment [3], -0.023; in experiment [4] it was -0.033; with saracatinib it was 0.014. Further, in the experiment with sotrastaurin, the log2 fold change was 0.134.
As to POM121C (UniProt A8CG34), the log2 fold change in [5] was -0.037; in the experiment with barasertib it was 0.201; with volasertib, -0.101; in experiment [2] it was 0.045; in experiment [3], 0.146; in experiment [4] it was 0.158.
As to PRIMPOL (UniProt Q96LW4), the log2 fold change in the experiment with vemurafenib is -0.02; with barasertib, -0.083; in experiment [1], -0.095; in [2] it was 0.011; with saracatinib, 0.014; with sotrastaurin it was 0.089.
For PHKG1 isoform 2 (UniProt Q16816), the log2 fold change with vemurafenib was -0.197; in experiment [5], -0.037; in [1], -0.062; with volasertib it was 0.033; in experiment [2] it was 0.054; in experiment [3], -0.867 (active). In addition, the log2 fold change in experiment [4] was 0.64; with saracatinib, 0.177; with sotrastaurin, -0.269.
PHC1 (UniProt P78364): the log2 fold change was 0.042 with vemurafenib; 0.034 with barasertib; 0.097 in experiment [1]; 0.066 with saracatinib; -0.354 with sotrastaurin.
As to PDIA4, A0A499FI48, the log2 fold change in experiment [3] was 1.69 (active); in experiment [4] it was -0.33; with saracatinib it was 0.03; with sotrastaurin it was -0.048.
Turning to POLR2F (UniProt U3KPV3), the results for the log2 fold change (in experiment [1]; in the experiment with saracatinib) were 0.13 and -0.051, respectively.
As for PHOSPHO2 (UniProt C9JD35), the results for the log2 fold change (in experiment [1]; with sotrastaurin) were -0.432 and -0.027, respectively.
PYGO2 (UniProt Q9BRQ0): the log2 fold change with barasertib is 0.036; in experiment [1] it was -0.106; in experiment [2] it was 0; in experiment [3], -0.044; in [4], 0.042; with saracatinib, 0.07. Also, the log2 fold change in the experiment with sotrastaurin was -0.022.
